# Laboratory results from PubChem BioAssay (NCI).
# This is part of a sample that, as a whole, favours compounds with a hit. Of some 79,000 tested, about 15% had one in any assay. Values without a mark were called inactive. Calls of active or inactive are those of the source. Cut-off read from the data, not from the text of the source: active = growth inhibition above about 70%; inactive = the rest.
# Test: NCI Yeast Anticancer Drug Screen. Data for the rad50EPP+ strain (AID 151);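 note: 0% = growth of vehicle-treated control cultures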
# Conditions: S. cerevisiae rad50 mutant strain, active compounds read high
# Experimental: Growth inhibition of yeast strains with defined genetic alterations is measured as a screen for potential anti-cancer activity. Selected strains with alterations in DNA damage repair or cell cycle control were exposed to compounds and growth inhibition was measured relative to vehicle treated controls. The strain used in this assay is rad50EPP+
Structure (SMILES),growth inhibition (at 1.2 µM),growth inhibition (at 3.7 µM),growth inhibition (at 11.0 µM),growth inhibition (at 33.0 µM),growth inhibition (at 100.0 µM)
CC(C)/C(Cl)=N\OC(=O)Nc1ccccc1F,18%,28%,46%,59%,46%
O=[N+]([O-])/C=C/c1ccc2ccccc2c1,67%,98% (active),99% (active),99% (active),99% (active)
COc1cc(C2c3cc4c(cc3OC(Nc3ccccc3)C2C)OCO4)cc(OC)c1O (stereo not given),-1%,-3%,1%,1%,0%
O=C(O)c1ccccc1NC(=S)c1ccccc1,13%,14%,34%,53%,83% (active)
Nc1ncncc1C(C1=C(O)COC1=O)C1=C(O)COC1=O,6%,10%,10%,6%,2%
COc1ccc(Br)c(C(=O)Sc2nnnn2-c2cccc(Cl)c2)c1,3%,-19%,9%,65%,92% (active)
COc1cc(C2SCC(=O)N2c2ccc(-c3ccc(-n4c(-c5ccccc5)nc5ccccc5c4=O)cc3)cc2)cc(OC)c1OC (stereo not given),-2%,-1%,3%,4%,-1%
FC(F)(F)c1cc(NC(=S)N2c3ccccc3-n3cccc3C2c2cccnc2)cc(C(F)(F)F)c1 (stereo not given),1%,6%,18%,42%,57%
